Measured values published in the supplement of paper PMC9023506.
Structures can show the parent of a compound that is named as a salt.

tested on: Danio rerio larvae (5 dpf); test: optomotor response to green moving lines, difference vs DMSO (percentage points (treated minus DMSO)); higher = more of the behaviour than the DMSO vehicle control; conditions: 10 µM; exposure time: 3 h pre-incubation + 3 h imaging
Method: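 5-dpf wild-type zebrafish larvae were imaged in 96-well plates. They were treated with 190 Tocris FDA-approved drugs at 10 µM (1 µl/ml DMSO) for 3 h before and 3 h during imaging at 28.5 °C, 48 larvae per drug. Automated image analysis gave % time moving and optomotor responses. Values are drug group mean minus DMSO vehicle mean (n=844), in percentage points, for 10 behaviours.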

Row | SMILES | optomotor response to green moving lines
1 | CN/C(=N\CCSCc1nc[nH]c1C)NC#N [Cimetidine] | 5.06
2 | O=C1CCc2cc(OCCCCc3nnnn3C3CCCCC3)ccc2N1 [Cilostazol] | 3.44
3 | CC(C)(C)NC(=O)[C@@H]1C[C@@H]2CCCC[C@@H]2CN1C[C@@H](O)[C@H](Cc1ccccc1)NC(=O)[C@H](CC(N)=O)NC(=O)c1ccc2ccccc2n1 [Saquinavir mesylate] | -3.04
4 | OCCN1C[C@H](O)[C@@H](O)[C@H](O)[C@H]1CO [Miglitol] | 2.58
5 | CC(C)c1ccc2oc3nc(N)c(C(=O)O)cc3c(=O)c2c1 [Amlexanox] | -0.74
6 | CCCC1O[C@@H]2C[C@H]3[C@@H]4CCC5=CC(=O)C=C[C@]5(C)[C@H]4[C@@H](O)C[C@]3(C)[C@]2(C(=O)CO)O1 (stereo not given in full) [Budesonide] | 0.891
7 | NC(=O)N1c2ccccc2C=Cc2ccccc21 [Carbamazepine] | -0.434
8 | C[C@H](Cc1cc2c(c(C(N)=O)c1)N(CCCO)CC2)NCCOc1ccccc1OCC(F)(F)F [Silodosin] | 1.5
9 | Cc1ccc(-c2cc(C(F)(F)F)nn2-c2ccc(S(N)(=O)=O)cc2)cc1 [Celecoxib] | 0.469
10 | CC(=O)O[C@]1(C(C)=O)CC[C@H]2[C@@H]3C=C(C)C4=CC(=O)CC[C@]4(C)[C@H]3CC[C@@]21C [Megestrol Acetate] | -2.03
11 | CCCc1nn(C)c2c(=O)[nH]c(-c3cc(S(=O)(=O)N4CCN(C)CC4)ccc3OCC)nc12 [Sildenafil citrate] | -1.55
12 | COc1ccc([C@@H]2Sc3ccccc3N(CCN(C)C)C(=O)[C@@H]2OC(C)=O)cc1 [Diltiazem hydrochloride] | -3.02
13 | CCOC(=O)C1=C(COCCN)NC(C)=C(C(=O)OC)C1c1ccccc1Cl (stereo not given) [Amlodipine besylate] | -4.86
14 | CC(=O)Oc1ccccc1C(=O)O [Aspirin] | -12.5
15 | CC(C)c1nc(N(C)S(C)(=O)=O)nc(-c2ccc(F)cc2)c1/C=C/[C@@H](O)C[C@@H](O)CC(=O)O [Rosuvastatin calcium] | 2.28
16 | CN[C@H]1CC[C@@H](c2ccc(Cl)c(Cl)c2)c2ccccc21 [Sertraline hydrochloride] | -6.64
17 | COc1cc([C@@H]2c3cc4c(cc3[C@@H](O[C@@H]3O[C@@H]5CO[C@@H](C)O[C@H]5[C@H](O)[C@H]3O)[C@H]3COC(=O)[C@H]23)OCO4)cc(OC)c1O [Etoposide] | -0.812
18 | NS(=O)(=O)c1cc(C(=O)O)c(NCc2ccco2)cc1Cl [Furosemide] | -6.99
19 | CN(CCOc1ccc(CC2SC(=O)NC2=O)cc1)c1ccccn1 (stereo not given) [Rosiglitazone] | 1.76
20 | CN(C)C(=N)NC(=N)N [Metformin hydrochloride] | 7.37

Row | SMILES | optomotor response to green moving lines
21 | CNCc1ccc(-c2[nH]c3cc(F)cc4c3c2CCNC4=O)cc1 [Rucaparib camsylate] | 1.55
22 | Cc1c(-c2ccc(O)cc2)n(Cc2ccc(OCCN3CCCCCC3)cc2)c2ccc(O)cc12 [Bazedoxifene acetate] | -2.2
23 | NC(=O)c1ncn([C@@H]2O[C@H](CO)[C@@H](O)[C@H]2O)n1 [Ribavirin] | -3.77
24 | COc1c(C)c2c(c(O)c1C/C=C(\C)CCC(=O)OCCN1CCOCC1)C(=O)OC2 [Mycophenolate mofetil] | 4.99
25 | COc1c(C)c2c(c(O)c1C/C=C(\C)CCC(=O)O)C(=O)OC2 [Mycophenolic acid] | -1.15
26 | Clc1ccc(COC(Cn2ccnc2)c2ccc(Cl)cc2Cl)c(Cl)c1 (stereo not given) [Miconazole nitrate] | -5.21
27 | CN(CCOc1ccc(NS(C)(=O)=O)cc1)CCc1ccc(NS(C)(=O)=O)cc1 [Dofetilide] | 0.112
28 | COCCCOc1cc(C[C@@H](C[C@H](N)[C@@H](O)C[C@H](C(=O)NCC(C)(C)C(N)=O)C(C)C)C(C)C)ccc1OC [Aliskiren hemifumarate] | -4.53
29 | OCCOCCN1CCN(C2=Nc3ccccc3Sc3ccccc32)CC1 [Quetiapine hemifumarate] | 10.3
30 | COc1ccc(Cl)cc1C(=O)NCCc1ccc(S(=O)(=O)NC(=O)NC2CCCCC2)cc1 [Glibenclamide] | 9.49
31 | CNC(=O)c1cc(Oc2ccc(NC(=O)Nc3ccc(Cl)c(C(F)(F)F)c3)cc2)ccn1 [Sorafenib] | -2.72
32 | Nc1nc(NC2CC2)c2ncn([C@H]3C=C[C@@H](CO)C3)c2n1 [Abacavir hemisulfate] | 6.07
33 | CC/C(=C(\c1ccccc1)c1ccc(OCCN(C)C)cc1)c1ccccc1 [Tamoxifen citrate] | -10
34 | NS(=O)(=O)Cc1noc2ccccc12 [Zonisamide] | 8.43
35 | CC(C)c1nc(CN(C)C(=O)N[C@H](C(=O)N[C@@H](Cc2ccccc2)C[C@H](O)[C@H](Cc2ccccc2)NC(=O)OCc2cncs2)C(C)C)cs1 [Ritonavir] | -6.36
36 | COc1ccccc1OCC(O)CN1CCN(CC(=O)Nc2c(C)cccc2C)CC1 (stereo not given) [Ranolazine dihydrochloride] | -0.274
37 | O=C(O[C@@H]1C[C@@H]2C[C@H]3C[C@H](C1)N2CC3=O)c1c[nH]c2ccccc12 [Dolasetron mesylate] | -11.6
38 | COc1cc2nc(N3CCN(C(=O)c4ccco4)CC3)nc(N)c2cc1OC [Prazosin hydrochloride] | -10.2
39 | CN1CCN2c3ncccc3Cc3ccccc3C2C1 (stereo not given) [Mirtazapine] | -1.59
40 | OC(c1cc(C(F)(F)F)nc2c(C(F)(F)F)cccc12)C1CCCCN1 (stereo not given) [Mefloquine hydrochloride] | -0.307
